Reference: the supplement of paper PMC6897291

What was measured:
RIVA [1] = assay: growth inhibition by drug plus 177Lu-lilotomab satetraxetan (1 - RLU/untreated control) (fraction); higher = stronger inhibition; settings: 177Lu-lilotomab satetraxetan 0.5 ug/ml
Method in brief: (§1)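 A radiolabelled anti-CD37 antibody conjugate (~600 MBq/mg) was applied for 18 h at 0.5 µg/ml to RIVA and 1 µg/ml to U-2932 cells, with untreated cells run alongside. All cells were washed and seeded at 3,000 cells/well onto library-printed plates at 10/100 nM (RIVA) or 10/1,000 nM (U-2932). Growth inhibition was based on RealTime-Glo luminescence compared with untreated no-drug wells. Daily reads began on day 3 after 1 h at 37°C, with each value being 1 − RLU/mean of the 48 such wells on that plate.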

U-2932 [2] = assay: growth inhibition by drug alone (1 - RLU/untreated control) (fraction); higher = stronger inhibition; settings: 177Lu-lilotomab satetraxetan 0 ug/ml
Method in brief: as §1

RIVA [3] = assay: as above; settings: 177Lu-lilotomab satetraxetan 0 ug/ml
Method in brief: as §1

U-2932 [4] = assay: growth inhibition by drug plus 177Lu-lilotomab satetraxetan (1 - RLU/untreated control) (fraction); higher = stronger inhibition; settings: 177Lu-lilotomab satetraxetan 1 ug/ml
Method in brief: as §1

Structure (SMILES)	growth inhibition by drug plus 177Lu-lilotomab satetraxetan (RIVA [1]; 100 nM, time (day): 5)	growth inhibition by drug plus 177Lu-lilotomab satetraxetan (RIVA [1]; 100 nM, time (day): 6)	growth inhibition by drug alone (U-2932 [2]; 10 nM, time (day): 3)	growth inhibition by drug alone (U-2932 [2]; 10 nM, time (day): 4)	growth inhibition by drug alone (U-2932 [2]; 10 nM, time (day): 5)	growth inhibition by drug alone (U-2932 [2]; 10 nM, time (day): 6)	growth inhibition by drug alone (U-2932 [2]; 1000 nM, time (day): 3)	growth inhibition by drug alone (U-2932 [2]; 1000 nM, time (day): 4)	growth inhibition by drug alone (U-2932 [2]; 1000 nM, time (day): 5)	growth inhibition by drug alone (U-2932 [2]; 1000 nM, time (day): 6)	growth inhibition by drug alone (RIVA [3]; 10 nM, time (day): 3)	growth inhibition by drug alone (RIVA [3]; 10 nM, time (day): 4)	growth inhibition by drug alone (RIVA [3]; 10 nM, time (day): 5)	growth inhibition by drug alone (RIVA [3]; 10 nM, time (day): 6)	growth inhibition by drug alone (RIVA [3]; 100 nM, time (day): 3)	growth inhibition by drug alone (RIVA [3]; 100 nM, time (day): 4)	growth inhibition by drug alone (RIVA [3]; 100 nM, time (day): 5)	growth inhibition by drug alone (RIVA [3]; 100 nM, time (day): 6)	growth inhibition by drug plus 177Lu-lilotomab satetraxetan (U-2932 [4]; 10 nM, time (day): 3)	growth inhibition by drug plus 177Lu-lilotomab satetraxetan (U-2932 [4]; 10 nM, time (day): 4)	growth inhibition by drug plus 177Lu-lilotomab satetraxetan (U-2932 [4]; 10 nM, time (day): 5)	growth inhibition by drug plus 177Lu-lilotomab satetraxetan (U-2932 [4]; 10 nM, time (day): 6)	growth inhibition by drug plus 177Lu-lilotomab satetraxetan (U-2932 [4]; 1000 nM, time (day): 3)	growth inhibition by drug plus 177Lu-lilotomab satetraxetan (U-2932 [4]; 1000 nM, time (day): 4)	growth inhibition by drug plus 177Lu-lilotomab satetraxetan (U-2932 [4]; 1000 nM, time (day): 5)	growth inhibition by drug plus 177Lu-lilotomab satetraxetan (U-2932 [4]; 1000 nM, time (day): 6)	growth inhibition by drug plus 177Lu-lilotomab satetraxetan (RIVA [1]; 10 nM, time (day): 3)	growth inhibition by drug plus 177Lu-lilotomab satetraxetan (RIVA [1]; 10 nM, time (day): 4)	growth inhibition by drug plus 177Lu-lilotomab satetraxetan (RIVA [1]; 10 nM, time (day): 5)	growth inhibition by drug plus 177Lu-lilotomab satetraxetan (RIVA [1]; 10 nM, time (day): 6)	growth inhibition by drug plus 177Lu-lilotomab satetraxetan (RIVA [1]; 100 nM, time (day): 3)	growth inhibition by drug plus 177Lu-lilotomab satetraxetan (RIVA [1]; 100 nM, time (day): 4)
NC(=O)Nc1sc(-c2ccc(F)cc2)cc1C(N)=O	0.413	0.434	–	–	–	–	–	–	–	–	–	–	–	–	–	–	–	–	–	–	–	–	–	–	–	–	–	–	–	–	–	–
Cc1nc(-c2ccc(OCC(C)C)c(C#N)c2)sc1C(=O)O [Febuxostat (Uloric)]	0.463	0.45	0.06	0.0554	0.0252	-0.0354	0.00138	0.0444	-0.00425	-0.214	0.0707	0.00437	-0.101	-0.473	0.158	0.082	0.0362	-0.046	0.0457	0.0731	0.0564	0.0873	-0.0156	0.0704	0.0056	-0.0613	0.368	0.506	0.513	0.525	0.42	0.463
CCOC(=O)[C@@H](C)Oc1cccc2c(=O)n(CC(=O)Nc3ccc4c(c3)OCCO4)ccc12	0.427	0.414	-0.0226	-0.00751	0.0431	0.176	-0.114	-0.0578	-0.0945	-0.15	-0.12	-0.131	-0.182	-0.361	0.0368	-0.0449	-0.0731	-0.142	-0.0102	0.0168	0.0306	0.145	-0.139	-0.0327	-0.0266	-0.0505	0.384	0.517	0.542	0.536	0.305	0.424
CC(C)n1nc(-c2ccc3oc(N)nc3c2)c2c(N)ncnc21	0.835	0.833	0.366	0.275	0.188	0.215	0.912	0.912	0.917	0.929	0.258	0.176	0.117	-0.0267	0.716	0.708	0.699	0.63	0.352	0.294	0.31	0.355	0.908	0.905	0.918	0.937	0.595	0.576	0.586	0.587	0.816	0.84
O=C(/C=C/c1cccc(S(=O)(=O)Nc2ccccc2)c1)NO [Belinostat (PXD101)]	0.938	0.945	0.222	0.196	0.137	0.152	0.961	0.964	0.974	0.979	0.107	0.129	0.11	0.00837	0.884	0.83	0.818	0.796	0.0215	0.0654	0.0711	0.0685	0.961	0.975	0.984	0.988	0.503	0.586	0.594	0.603	0.934	0.935
C[C@]1(c2nc3c(C(N)=O)cccc3[nH]2)CCCN1 [ABT-888 (Veliparib)]	0.442	0.427	-0.0659	-0.0358	-0.0424	0.0616	-0.0937	-0.0475	-0.078	-0.068	-0.145	-0.176	-0.216	-0.314	-0.198	-0.238	-0.247	-0.287	-0.0353	-0.0127	0.0158	0.166	-0.0568	0.0163	0.019	0.0852	0.338	0.488	0.516	0.518	0.307	0.418
O=c1cc(N2CCOCC2)oc2c(-c3ccccc3)cccc12	0.473	0.446	0.0578	0.0496	-0.0145	-0.0318	0.0577	0.0696	0.0149	-0.0509	0.12	0.0305	-0.0125	-0.181	0.0387	0.0134	-0.0363	-0.116	0.00353	0.0372	0.0314	0.0726	0.0169	0.0857	0.0428	0.0454	0.442	0.529	0.563	0.58	0.423	0.463
CN1CCN(c2nc(C3=C(c4c[nH]c5ccccc45)C(=O)NC3=O)c3ccccc3n2)CC1 [Sotrastaurin (AEB071)]	0.607	0.591	0.186	0.158	0.0846	0.122	0.463	0.616	0.696	0.756	0.214	0.132	0.0773	-0.121	0.163	0.124	0.0507	-0.0643	0.109	0.131	0.175	0.293	0.572	0.709	0.75	0.788	0.535	0.604	0.626	0.628	0.584	0.609
O=C(Nc1cccc(Cl)c1)Nc1ncc(CCNc2ncnc3ccsc23)s1	0.511	0.596	0.0932	0.0546	0.111	0.319	0.16	0.209	0.218	0.355	0.0836	0.115	0.215	0.331	0.0102	0.0483	0.135	0.239	0.0766	0.0714	0.202	0.505	0.201	0.317	0.351	0.495	0.463	0.543	0.579	0.666	0.389	0.481
CCC1=C[C@@H]2CN(C1)Cc1c([nH]c3ccccc13)[C@@](C(=O)OC)(c1cc3c(cc1OC)N(C)[C@H]1[C@@](O)(C(=O)OC)[C@H](OC(C)=O)[C@]4(CC)C=CCN5CC[C@]31[C@@H]54)C2 [Vinorelbine (Navelbine)]	0.982	0.987	0.571	0.587	0.595	0.614	0.971	0.976	0.98	0.983	0.907	0.914	0.922	0.926	0.949	0.964	0.968	0.972	0.489	0.544	0.598	0.621	0.975	0.98	0.983	0.988	0.928	0.949	0.961	0.969	0.967	0.978
Cc1cccc(-c2nn3c(c2-c2ccnc4ccc(C(N)=O)cc24)CCC3)n1	0.459	0.437	-0.0698	-0.0435	-0.0298	0.0787	-0.0166	-0.0114	-0.0422	-0.0441	-0.233	-0.26	-0.269	-0.342	-0.0721	-0.126	-0.16	-0.229	-0.116	-0.0664	-0.0409	0.0836	0.0167	0.0206	-0.00167	0.117	0.371	0.487	0.502	0.523	0.372	0.444
CN1CCC(CNc2ccc3ncc(-c4cccc(OC(F)(F)F)c4)n3n2)CC1 [SGI-1776 free base]	0.445	0.462	0.04	0.0462	-0.0159	-0.415	0.131	0.115	0.0463	-0.00407	-0.104	-0.155	-0.336	-0.875	-0.453	-0.367	-0.351	-0.438	-0.0394	0.0134	0.0445	0.0394	0.154	0.125	0.168	0.265	0.428	0.539	0.541	0.561	0.302	0.441
Cn1cnc([N+](=O)[O-])c1Sc1ncnc2[nH]cnc12 [Azathioprine (Azasan, Imuran)]	0.521	0.529	0.0201	-0.00369	0.00367	0.0444	0.0785	0.0404	0.00445	0.131	-0.0287	-0.0923	-0.12	-0.24	-0.168	-0.224	-0.259	-0.337	0.00188	0.0643	0.101	0.167	0.0755	0.0766	0.124	0.326	0.505	0.533	0.565	0.573	0.444	0.518
O=C(CCc1ccc(O)cc1)c1c(O)cc(O)cc1O [Phloretin (Dihydronaringenin)]	0.532	0.521	0.0643	0.0536	-0.0351	-0.0447	-0.0185	0.0218	-0.0851	-0.198	-0.0549	-0.06	-0.168	-0.56	-0.0989	-0.0769	-0.0878	-0.189	0.0204	0.0299	0.064	0.0928	-0.0932	0.0213	-0.0168	0.0656	0.412	0.555	0.573	0.596	0.427	0.522
CO[C@H]1C[C@@H]2CC[C@@H](C)[C@@](O)(O2)C(=O)C(=O)N2CCCC[C@H]2C(=O)O[C@H]([C@H](C)C[C@@H]2CC[C@@H](OC(=O)C(C)(CO)CO)[C@H](OC)C2)CC(=O)[C@H](C)/C=C(\C)[C@@H](O)[C@@H](OC)C(=O)[C@H](C)C[C@H](C)/C=C/C=C/C=C/1C [Temsirolimus (Torisel)]	0.885	0.887	0.777	0.721	0.634	0.594	0.733	0.73	0.677	0.63	0.78	0.785	0.769	0.7	0.803	0.83	0.833	0.812	0.68	0.614	0.579	0.568	0.648	0.681	0.651	0.651	0.842	0.865	0.86	0.839	0.846	0.883
